TcdB GH inh = inhibitors of Clostridioides difficile toxin B glycohydrolase; P18177; TcdB glycohydrolase enzymatic assay, plate reader; inhibition, % at 9.99 µM; actives 0.24% (n = 350,000); in the data active = inhibition above about 10%
SSB-PriA inh = K. pneumoniae PriA-SSBct interaction inhibition. AlphaScreen SSBct-PriA binding, biotinylated peptide. inhibition, % at 33 µM. actives 0.6% (n = 430,000); in the data active = inhibition mostly above about 37%, no sharp cut-off; inactive = mostly below about 20%
FadD28 binding = M. tuberculosis FadD28 bisubstrate binding inhibition; inhibition, % at 12.5 µM; actives 0.22% (n = 360,000); AID 588549; FadD28 bisubstrate probe binding, fluorescence polarization; in the data active = inhibition above about 8.5%, passing the limit was not always enough
PrP UTR inh = inhibition of PrP 5' UTR reporter expression; cell-based PrP 5' UTR mRNA reporter, plate reader; inhibition, % (no concentration beside the values); actives 0.35% (n = 340,000); AID 488862; in the data active = inhibition above about 52%
Mtb hypoxia inh = reduces hypoxia-regulated biosensor signal in M. tuberculosis; M. tuberculosis hypoxia-regulated fluorescent reporter, fluorescence; fluorescence inhibition, % (test concentration not listed); actives 0.1% (n = 300,000); AID 1159583; in the data active = fluorescence inhibition mostly above about 23%, no sharp cut-off; inactive = mostly below about 17%
BioA inh = BioA (M. tuberculosis) enzyme inhibition; actives 0.096% (n = 360,000); purified M. tuberculosis BioA enzyme, plate reader; inhibition, % at 9.99 µM; in the data active = inhibition above about 40%
A number is an active result; - = inactive; . = not tested or not shown. An excerpt weighted towards active compounds, which were near 1% of everything screened.

SMILES | TcdB GH inh | SSB-PriA inh | FadD28 binding | PrP UTR inh | Mtb hypoxia inh | BioA inh
O=C(Nc1nnc(SCc2ccc(F)cc2)s1)c1ccccn1 | - | 78.3 | - | - | - | .
COc1ccc(C(=O)Nc2ccc3c(c2)N(C(=O)C2CCCC2)CC3)cc1F | . | - | . | . | . | .
Cc1[nH]c2ccccc2c1C(C#N)(C#N)C1C(=O)c2ccccc2C1=O | - | - | 17.9 | - | . | -
Nc1c(Cl)ncnc1N/N=C/c1ccc2ccccc2n1 | - | . | - | - | . | .
COC(=O)NC(=O)c1c(NC(=O)c2ccc(Br)s2)sc(C)c1C | . | - | . | . | . | .
COC(=O)N1CCc2ccc(NC(=O)c3ccc4ncsc4c3)cc2C1 | . | - | . | . | . | .
Cc1cccc(S(=O)(=O)Nc2ccc(-c3ccc4nnc(-c5ccccn5)n4n3)cc2)c1 | . | 79 | . | . | . | .
CCCCOc1ccc(C(=O)N2CCC(c3nc4ccccc4[nH]3)CC2)cc1 | . | 91.0 | . | . | . | .
NS(=O)(=O)c1ccc(Nc2ccccc2)c([N+](=O)[O-])c1 | - | - | - | - | - | .
CN1c2ccc(-c3cccc(F)c3)cc2[C@H]2[C@H](CCN2C(=O)C2CCOCC2)[C@@H]1CO | - | . | . | . | . | -
CCC1Oc2ccccc2C(=O)N(CC(=O)c2ccc3c(c2)OCCO3)C1=O (stereo unspecified) | - | - | - | - | - | -
CC(=O)Nc1ccc(S(=O)(=O)Nc2nc3ccccc3nc2Nc2ccc(C(=O)O)c(O)c2)cc1 | - | - | 25.5 | - | - | -
Cc1cccc(CN2CCN(c3ccccn3)CC2)c1 | . | - | - | - | - | -
CCn1nc(C(=O)Nc2cccc(S(=O)(=O)N3CCCC3)c2)c2ccccc2c1=O | - | - | - | - | 23.2 | -
CN1C(=O)c2cc(NC(=O)c3cccc(F)c3)ccc2OC[C@@H]2O[C@@H](CC(=O)NCC3CCCCC3)CC[C@@H]21 | 10 | . | . | . | . | -
CC(=O)NC(c1ccccc1)c1cc([N+](=O)[O-])c2cccnc2c1O (stereo unspecified) | - | 44 | - | - | - | -
Cc1cnnn1-c1ccc(C(=O)CCl)cc1 | . | - | - | - | - | .
O=C(c1csc(Nc2ccccc2)n1)N1CCN(c2ccccc2F)CC1 | . | 26.0 | . | . | . | .
C[C@H](CO)N1C[C@H](C)[C@H](CN(C)Cc2ccc3c(c2)OCO3)Oc2ccc(NC(=O)CCCN(C)C)cc2C1=O | - | . | . | . | . | .
CC(C)(C)N1CC23CCC(C[C@@H]2C1=O)O3 (stereo partly specified) | - | - | - | - | . | -
COc1ccc(/C=C/C(=O)N(C)Cc2cccs2)cc1S(=O)(=O)N1CCOCC1 | - | - | 26.0 | - | - | -
CCCC(=O)Nc1sc(C)c(-c2ccc(OC)cc2)c1C#N | . | - | - | - | - | -
O=C(CNS(=O)(=O)c1ccccc1)N/N=C\c1ccc(Cl)cc1 | . | . | - | - | . | -
COc1cc(NC(=O)CSc2nc3[nH]ncc3c(=O)n2-c2ccccc2C)cc(OC)c1OC | 18 | - | - | - | - | .
CC1=C(C(=O)NC2CC(C)(C)Cc3c2cnn3-c2cccc(F)c2)OCCO1 (stereo unspecified) | - | - | - | - | - | 58.4
SMILES | TcdB GH inh | SSB-PriA inh | FadD28 binding | PrP UTR inh | Mtb hypoxia inh | BioA inh
CCN(CC)c1nc2c(s1)C(=O)NCCC2 | . | - | - | - | - | .
COc1cc(OC)cc(C(=O)N2CCN(Cc3cccc(F)c3)CC2)c1 | . | - | - | - | - | -
O=C(c1csc(NS(=O)(=O)c2ccccc2)n1)N1CCN(c2ccccc2F)CC1 | . | - | . | . | . | .
Cc1c(C(=O)NN=Cc2ccc(Cl)cc2)[nH]c2ccc(Cl)cc12 | . | - | . | . | . | .
O=C(O)c1cc(O)c2c(c1)[C@@H]([C@H]1c3cc(C(=O)O)cc(O)c3C(=O)c3c(O[C@@H]4O[C@H](CO)[C@@H](O)[C@H](O)[C@H]4O)cccc31)c1cccc(OC3O[C@H](CO)[C@@H](O)[C@H](O)[C@H]3O)c1C2=O (stereo partly specified) | - | - | 13.7 | - | . | -
Cn1cc(CC(=O)NCC2CCCN2c2ccccc2)c2ccccc21 (stereo unspecified) | . | 39.0 | . | . | . | .
COc1ccc(-c2csc(/C(C#N)=C3\C=CC=CN3C)n2)cc1 | . | 142 | . | . | . | .
Cc1cccc(CSc2cccc3cccnc23)c1 | . | 95 | - | - | - | -
Cc1ccc(-n2nnc(C(=O)OCc3ccc(F)cc3)c2C)cc1Cl | . | - | . | . | . | .
Cc1cc(C(=O)Nc2cccc3c2O[C@@H](CN(C)C(=O)Nc2c(C)noc2C)[C@@H](C)CN([C@H](C)CO)C3=O)n(C)n1 | - | . | . | . | . | -
C/C(=N/NC(=S)NCc1ccco1)c1cccc([N+](=O)[O-])c1 | . | 66.0 | . | . | . | .
O=C(CCl)c1ccc(Cc2ncc(C(F)(F)F)cc2Cl)s1 | . | - | - | - | . | -
O=C(O)CSc1nnc(-c2ccc3c(c2)OCO3)o1 | . | - | - | - | - | -
COc1cccc(-c2nc(CS(=O)CC(=O)N3CCC4(CC3)OCCO4)c(C)o2)c1 (stereo unspecified) | . | - | - | - | - | -
Cc1cc2n(n1)C(c1cn(-c3ccccc3)nc1C)Nc1c(C)cccc1-2 (stereo unspecified) | . | - | - | - | - | -
CN(C)c1ccc(NC(=O)Nc2csc3ccccc23)cc1 | - | 40 | - | - | . | -
Cc1nc(SCC(=O)NCc2ccc3c(c2)OCO3)nc(C)c1C | - | - | - | - | 22.9 | -
Cn1c(=O)oc2cc(S(=O)(=O)N3CCCC(C(=O)NCC4COc5ccccc5O4)C3)ccc21 (stereo unspecified) | - | 104.2 | - | - | - | -
CNC(=O)c1sc(-c2ccc(Cl)cc2)nc1C | . | - | - | - | - | -
CCC(=O)NC(c1ccc(OC)cc1)c1cc(Cl)c2cccnc2c1O (stereo unspecified) | - | - | - | - | - | .
COc1cc(NC(=O)[C@@H](Cc2ccccc2)NC(=O)[C@H]2O[C@@H](n3ccc(N)nc3=O)[C@H](O)[C@@H]2O)cc(OC)c1OC | - | . | . | . | . | .
Cc1noc(C)c1NC(=O)N(C)C[C@@H]1Oc2ccc(NC(=O)Nc3ccc(F)cc3)cc2C(=O)N([C@@H](C)CO)C[C@H]1C | - | . | . | . | . | -
O=C(COc1ccc2ccc(=O)oc2c1)NCCN1CCOCC1 | 13 | . | - | . | . | -
Cn1nnc2cc(C(=O)Nc3ccccc3)ccc21 | - | - | - | - | - | -
COc1ccc(NC(=O)c2cc([N+](=O)[O-])ccc2O)cc1 | - | - | - | 87 | - | .
CCOc1ccc(NC(=O)c2ccc(NC(=O)c3cn4c5c(c(N6CCN(C)CC6)c(F)cc5c3=O)OCC4C)cc2)cc1 (stereo unspecified) | . | - | - | - | . | .
O=c1[nH]c2ccccc2n1C1CCN(C(c2cccc3ccccc23)c2nnnn2Cc2ccccc2)CC1 (stereo unspecified) | - | . | - | . | . | -
